Test system: XIP peptide (Xip251-270)
Experiment: compounds binding XIP fragment 251-270 – biochemical, small-molecule microarray, fluorescence 635/667 nm, 0.5 µg/mL protein, primary screen (AID 1183)
Conditions: fluorescence 635 nm, higher = more signal

SMILES	composite z-score
COC(=O)c1c(CC[C@@H](CO)NC(=O)N2CCC[C@H]2Cn2cc(Cc3ccccc3)nn2)oc(C(C)=O)c1C(=O)OC	0.889
O=C(NCc1ccccc1)[C@@H]1c2ccccc2C(=O)N(Cc2ccccc2C(F)(F)F)[C@H]1c1ccc(CO)cc1	0.545
O=C(NCCCCCNC(=O)/C(Cc1ccccc1)=N/O)OCc1ccccc1	0.132
C=C[C@@H](COC(C)=O)N(C(=O)OC(C)(C)C)S(=O)(=O)c1ccc(Br)cc1	0.546
CCOC(=O)C[C@H]1[C@H](OC(=O)c2ccccc2-c2ccccc2)[C@@H](NC(=O)c2ccc(-c3ccccc3)cc2)c2cc(OCCCO)ccc2N1C(=O)c1ccc2ccccc2n1	0.421
CCOC(=O)C[C@H]1[C@H](OC(=O)c2cc3ccccc3oc2=O)[C@@H](NC(=O)Cc2ccc(OC)cc2)c2cc(OCCCO)ccc2N1C(=O)c1ccc2ccccc2n1	0.255
O=C1O[C@H](c2ccccc2)[C@H](c2ccccc2)N2[C@H]1[C@@H](C(=O)Nc1nc3ccccc3s1)[C@]1(C(=O)Nc3ccc(C#CC4(O)CCCCCC4)cc31)[C@H]2c1ccccc1OCCO	0.812
COC(=O)[C@@]1(Cc2ccccc2N=[N+]=[N-])N=C(c2ccc(OCCCO)cc2)O[C@H]1c1ccccc1N=[N+]=[N-]	0.848
CC(c1ccccc1)C(O)C1C=CC2C(=O)N(c3ccccc3)C(=O)C2N1Nc1ccc([N+](=O)[O-])cc1 (stereo unspecified)	0.837
CN1C(=O)C2C=CC(C(O)c3ccc(F)cc3)N(Nc3ccccc3)C2C1=O (stereo unspecified)	0.466
CCCC[C@@H]1C[C@H]1[C@@H](NC(=O)Cc1ccccc1)c1ccc(-c2ccccc2)cc1	-0.135
O=C1C[C@@](C(=O)NCCN2CCOCC2)(c2ccc([N+](=O)[O-])cc2)[C@@H](c2ccc(CO)cc2I)N1C1CCCCC1	0.588
COC(=O)[C@@]1(Cc2ccc(F)cc2)[C@H]2c3cc(C(=O)N4CCCC4)n(CCc4ccc(O)c(O)c4)c3C[C@H]2CN1C(=O)c1ccccc1	-0.892
COC(=O)C(CC#Cc1ccc2c(c1)[C@]1(C(=O)N2)[C@H](c2ccccc2OCCO)N2[C@H](c3ccccc3)[C@H](c3ccccc3)OC(=O)[C@H]2[C@@H]1C(=O)NC[C@H](O)c1ccccc1)C(=O)OC	0.777
COc1ccc(-c2nc(-c3ccccc3)c3c(c2C)CO[Si]3(C(C)C)C(C)C)cn1	-0.447
C=CCC(OC(C)=O)[C@@H]1[C@@H](N(Cc2cc3ccccc3o2)C(=O)c2ccc(C)cc2)c2cc(OCCCO)ccc2N1C(=O)Cc1ccc(OC)cc1 (stereo partly specified)	0.0544
COc1ccc([Si](C)(C)[C@@H]2[C@@H](CC(=O)N(CCO)Cc3ccccc3)O[C@]3(C(=O)N(c4ccccc4)c4ccccc43)[C@H]2C)cc1	0.38
O=C1OCC=C[C@H]2OC34C=CCN(c5ccc(Cl)cc5)C(=O)[C@H]3N(CCO)C(=O)[C@@H]4[C@@H]12 (stereo partly specified)	-0.457

SMILES	composite z-score
O=C1OCCC=C[C@H]2OC34C=CCN(Cn5nnc6ccccc65)C(=O)[C@H]3N(CCCCCCO)C(=O)[C@@H]4C12 (stereo partly specified)	-0.948
CC(C)(C)N1CC=CC23O[C@@H]4C=CCOC(=O)[C@@H]4[C@H]2C(=O)N(CCCCCCO)[C@@H]3C1=O (stereo partly specified)	0.448
[N-]=[N+]=NCc1ccccc1[C@H]1OC(c2ccc(OCCCO)cc2)=N[C@@]1(CCS(=O)(=O)c1ccccc1)C(=O)NCC(O)CO (stereo partly specified)	0.781
C=C(/C(=C/C[C@H](OC(C)=O)c1cccc(OCCO)c1)c1cnc2ccccc2c1)C(C)C	-0.179
COCCOC(=O)N1C(=O)[C@@]2(c3cc(C#CCCO)ccc31)[C@H](c1ccccc1OCCO)N1[C@H](c3ccccc3)[C@H](c3ccccc3)OC(=O)[C@H]1[C@@H]2C(=O)Nc1nc2ccccc2s1	0.823
Cc1cc(C)c(C(O)C2C=CC3C(=O)NC(=O)C3N2Nc2ccc(Cl)cc2Cl)c(C)c1 (stereo unspecified)	0.179
C=C(COC)/C(=C/C[C@H](OC(=O)c1ccncc1)c1ccccc1OCCO)c1cnc2ccccc2c1	0.612
CCOC(=O)C1=CC[C@@H](c2ccccc2C(F)(F)F)N(S(=O)(=O)c2ccc(C)cc2)[C@H]1c1ccc(C#N)cc1	0.534
OCC1CC(c2ccccc2)=NO1 (stereo unspecified)	-0.118
CC(C)(C)OC(=O)CC[C@]1(C(=O)NCC(O)CO)N=C(c2ccc(OCCCO)cc2)O[C@H]1c1ccccc1 (stereo partly specified)	0.628
COCCOC(=O)N1C(=O)[C@@]2(c3cc(C#Cc4ccc(OC)cc4)ccc31)[C@H](c1ccccc1OCCO)N1[C@H](c3ccccc3)[C@H](c3ccccc3)OC(=O)[C@H]1[C@@H]2C(=O)N1CCCCCCC1	0.319
O=C1C2C=CC(C(O)c3ccccc3)N(Nc3ccccc3F)C2C(=O)N1c1ccccc1 (stereo unspecified)	0.726
CO[C@]12C=C(Br)[C@@H](C[C@@H]1c1cccc(C)c1)[C@@]1(CO1)C2=O	0.179
Cn1cccc1C(O)C1C=CC2C(=O)NC(=O)C2N1Nc1ccc(Cl)cc1Cl (stereo unspecified)	0.768
C=C(C(=O)CC[C@@H](OC(C)=O)c1ccc(CO)o1)C(C)C	0.656
COCCOC(=O)N1C(=O)[C@@]2(c3cc(C#Cc4ccc(OC)cc4)ccc31)[C@H](C(=O)Nc1nc3ccccc3s1)[C@H]1C(=O)O[C@H](c3ccccc3)[C@H](c3ccccc3)N1[C@@H]2c1ccc(O)cc1	0.748
CCCCCCCCCCC(O)C1C=CC2C(=O)N(C)C(=O)C2N1NC(=O)OC(C)(C)C (stereo unspecified)	0.502
COC(=O)c1ccc([C@H](NC(=O)c2ccco2)[C@]2(C)C[C@H]2C2CCCCC2)cc1	-0.727
